# Source: the supplement of paper PMC8253809
# “And” between values parts separate entries of the source, which are not always exact repeats. Equal entries are not always repeated.
# Tested on: DIPGX29 (H3.3 K27M diffuse intrinsic pontine glioma line)
# Test: growth inhibition (% activity, log2 RLU normalised to DMSO / staurosporine); higher = more growth inhibition
# Settings: 33 µM
# Outline: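 In triplicate, pHGG cell lines and H9-derived neural stem cells were treated for 7 days at 37 °C, 5% CO2 with approved drugs at a single final concentration of about 33 μM, added by pin tool. CellTiter-Glo luminescence, after log2 transformation, was normalised on each plate to % activity between solvent and positive control wells. Growth inhibition is reported as the median across replicates.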
row,SMILES,growth inhibition
1,N=C(N)c1ccc(OCCCCCOc2ccc(C(=N)N)cc2)cc1,12.3%
2,Cc1c(-c2ccccc2)oc2c(C(=O)OCCN3CCCCC3)cccc2c1=O,-0.48%
3,O=P(O)(O)C(Cl)(Cl)P(=O)(O)O,0.766%
4,CCOC(=O)c1c(CSc2ccccc2)n(C)c2cc(Br)c(O)c(CN(C)C)c12,0.0747%
5,O=C(O)c1cc(=O)c2ccccc2o1,-0.199%
6,O=C(Nc1cccc2c(=O)cc(-c3nnn[nH]3)oc12)c1ccc(OCCCCc2ccccc2)cc1,2.7%
7,CC(C(=O)O)c1cccc(Oc2ccccc2)c1 (centres undefined),1.86% and -0.732%
8,CC(C[N+](C)(C)C)OC(N)=O (centres undefined),-2.19%
9,CC1(C)O[C@@H]2C[C@H]3[C@@H]4C[C@H](F)C5=CC(=O)C=C[C@]5(C)[C@@]4(F)[C@@H](O)C[C@]3(C)[C@]2(C(=O)CO)O1,5.9%
10,CC(=O)OCC(=O)[C@@]1(O)CC[C@H]2[C@@H]3CCC4=CC(=O)CC[C@]4(C)[C@H]3C(=O)C[C@@]21C,-5.36%
11,C[C@@]12C[C@@]3(O)O[C@@H](O1)[C@]1(COC(=O)c4ccccc4)[C@H]3C[C@@]12O[C@@H]1O[C@H](CO)[C@@H](O)[C@H](O)[C@H]1O,-0.664%
12,Cc1ccc(-n2[nH]c(C)c(N=Nc3cccc(-c4cccc(C(=O)O)c4)c3O)c2=O)cc1C,-2.95%
13,CCOC(=O)c1ccc(C#Cc2ccc3c(c2)C(C)(C)CCS3)nc1,3.83%
14,CN1C(C(=O)Nc2ccccn2)=C(O)c2sc(Cl)cc2S1(=O)=O,-1.88%
15,CC[C@H]1OC(=O)[C@H](C)[C@@H](O[C@H]2C[C@@](C)(OC)[C@@H](O)[C@H](C)O2)[C@H](C)[C@@H](O[C@@H]2O[C@H](C)C[C@H](N(C)C)[C@H]2O)[C@](C)(O)C[C@@H](C)C(=O)[C@H](C)[C@@H](O)[C@]1(C)O,0.288%
16,Clc1ccccc1CN1CCc2sccc2C1,1.5%
17,CC(C)OC(=O)C(C)(C)Oc1ccc(C(=O)c2ccc(Cl)cc2)cc1,3.79%
18,Clc1ccc(C(c2ccccc2Cl)C(Cl)Cl)cc1 (centres undefined),-1.94%
19,C=CCNC(N)=S,-0.199%
20,Clc1cccc(Cl)c1NC1=NCCN1,1.49%

row,SMILES,growth inhibition
1,CC(C)(C)CC(C)(C)c1ccc(OCCOCC[N+](C)(C)Cc2ccccc2)cc1,65.1%
2,CN(C)CCCN1c2ccccc2CCc2ccc(Cl)cc21,0.798%
3,O=C(NCCN1CCOCC1)c1ccc(Cl)cc1,0.0777%
4,Cc1onc(-c2c(Cl)cccc2Cl)c1C(=O)N[C@@H]1C(=O)N2[C@@H]1SC(C)(C)[C@@H]2C(=O)O,1.78%
5,C[C@](N)(Cc1ccc(O)c(O)c1)C(=O)O,0.0946%
6,CN(C)CCCC1(c2ccc(F)cc2)OCc2cc(C#N)ccc21 (centres undefined),1.68%
7,CNCCC(Oc1ccc(C(F)(F)F)cc1)c1ccccc1 (centres undefined),8.11%
8,O=C([O-])C(O)[C@H](O)[C@@H](O)[C@H](O)[C@H](O)CO.O=C([O-])C(O)[C@H](O)[C@@H](O)[C@H](O)[C@H](O)CO.[Ca+2] (some centres undefined),2.16%
9,Cc1c(C(=O)NN2CCCCC2)nn(-c2ccc(Cl)cc2Cl)c1-c1ccc(Cl)cc1,-2.71%
10,CC(=O)N1CCN(c2ccc(OCC3COC(Cn4ccnc4)(c4ccc(Cl)cc4Cl)O3)cc2)CC1 (centres undefined),5.63%
11,CC(C)(Oc1ccc(CCNC(=O)c2ccc(Cl)cc2)cc1)C(=O)O,1.81%
12,O=C1[C@@H]2[C@H]3CC[C@H](C3)[C@@H]2C(=O)N1C[C@@H]1CCCC[C@H]1CN1CCN(c2nsc3ccccc23)CC1,-3.28%
13,CC(C)(Oc1ccc(Cl)cc1)C(=O)O,-2.6%
14,Cc1cc(C)nc(NS(=O)(=O)c2ccc(N)cc2)n1,-2.92%
15,Cc1cnc(NC(=O)C2=C(O)c3ccccc3S(=O)(=O)N2C)s1,-1.57%
16,CNC(=O)c1ccc(N2C(=S)N(c3ccc(C#N)c(C(F)(F)F)c3)C(=O)C2(C)C)cc1F,0.905%
17,COc1cc2c(cc1Cc1cccc(Cl)c1F)c(=O)c(C(=O)O)cn2[C@H](CO)C(C)C,1.03%
18,C=C1CC[C@H](O)C/C1=C/C=C1\CCC[C@]2(C)[C@@H]([C@H](C)/C=C/[C@H](C)C(C)C)CC[C@@H]12,3.21%
19,CC(C)(C)c1ccc(C(O)CCCN2CCC(C(O)(c3ccccc3)c3ccccc3)CC2)cc1 (centres undefined),-0.594%
